# In PubChem BioAssay (NCATS):
# “And” between values parts separate entries of the source, which are not always exact repeats. Equal entries are not always repeated. Inconclusive results are not listed. Where a call stands in place of a potency, no number is given. The source made the active and inactive calls. The call rests on the fitted dose curve; in most records, active means well fitted curve in the direction sought with a large enough effect; inconclusive means small, poorly fitted or top-dose-only effect, or another doubt; inactive means no such curve, though single readings can be large; an effect the other way counts as inactive or inconclusive.
# What was measured:
# [1] = tested on: Zika virus NS2B-NS3 protease (unlinked); experiment: Optimization of GU AMC qHTS for Zika virus inhibitors: Unlinked NS2B-NS3 protease assay (AID 1347151); further: nearly all actives have a fitted effect of over 80% in size; further: potency means the concentration at half of the fitted maximal effect
# Procedure, shortened: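 Noncovalent complex of NS2B hydrophilic domain and NS3 protease domain, 25 nM final, in 10 mM Tris-HCl pH 8.0, 0.01% Tween 20. AMC fluorescence change over 15 min at room temperature was fitted to a 4-parameter Hill equation.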
# [2] = tested on: Zika virus NS2B-NS3 protease; experiment: Primary screen GU AMC qHTS for Zika virus inhibitors (AID 1347154); further: nearly all actives have a fitted effect of over 70% in size; further: potency means the concentration at half of the fitted maximal effect
# Procedure, shortened: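 Unlinked Zika NS2B hydrophilic domain/NS3 protease domain noncovalent complex (25 nM final) in 10 mM Tris-HCl pH 8.0, 0.01% Tween 20, with AMC peptide substrate. Fluorescence (ex 340, em 450 nm) change over 15 min, room temperature; percent inhibition fitted to 4-parameter Hill equation.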
# [3] = Confirmatory screen GU Rhodamine qHTS for Zika virus inhibitors qHTS (AID 1347157); conditions: purified enzyme assay, Rhodamine110 substrate fluorescence, 15 min; further: potency means the concentration at half of the fitted maximal effect; nearly all actives have a fitted effect of over 70% in size
# Procedure, shortened: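 Enzyme 25 nM in Tris-HCl pH 8.0 + 0.01% Tween 20; compounds up to 114 microM, 15 min RT dark; + Rhod110 substrate 1.5 microM; read t0 and 15 min; delta fluorescence → % inhibition → 4-parameter Hill fit.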
# [4] = Confirmatory screen NINDS Rhodamine qHTS for Zika virus inhibitors (AID 1347161); further: nearly all actives have a fitted effect of over 60% in size; further: potency means the concentration at half of the fitted maximal effect
# Procedure, shortened: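 qHTS dose-response: 25 nM linked protease, pH 8.0 Tris/Tween buffer, cpd titration, 15 min RT preinc, 1.5 microM Rhod110 peptide, 15 min reaction (~15% conversion), Ex480/Em540; 4-parameter Hill fit.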
# [5] = tested on: Zika virus NS2B-NS3 protease (linked); experiment: 384 well plate NINDS AMC confirmatory qHTS for Zika virus inhibitors (AID 1347163); further: potency means the concentration at half of the fitted maximal effect; nearly all actives have a fitted effect of over 50% in size
# Procedure, shortened: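 Enzyme (5, 30 or 60 nM final) first met test compounds for ~15 min. The AMC-tagged peptide Ac-VKTGKR-AMC followed at 30 microM. Fluorescence was then recorded at 25 min and scaled against no-enzyme and no-inhibitor wells.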
# [6] = ZIKV-mCherry secondary qHTS for Zika virus inhibitors (AID 1347158); further: top concentration of the series differs between compounds
# Procedure, shortened: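 This orthogonal imaging screen measured ZIKV-mCherry infection of Vero cells exposed to compound, MOI 1, 48-72 h. Percent infection came from segmented nuclei scored mCherry-positive above 3 SD of negative controls.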
# [7] = tested on: Zika virus NS2B-NS3 protease (linked construct); experiment: Primary screen NINDS Rhodamine qHTS for Zika virus inhibitors (AID 1347160); conditions: outcome: dose series up to 57.1 µM unless noted; further: nearly all actives have a fitted effect of over 55% in size
# Procedure, shortened: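 Rhodamine110-peptide cleavage (1.5 µM substrate) by 25 nM linked NS2B-NS3 enzyme at pH 8.0 (Tris, Tween 20), after 15 min RT preincubation with compounds; 15-min fluorescence change normalized to controls and Hill-fitted.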
# [8] = tested on: Zika virus NS2B-NS3 protease (unlinked complex); experiment: Primary screen GU Rhodamine qHTS for Zika virus inhibitors: Unlinked NS2B-NS3 protease assay (AID 1347159); further: nearly all actives have a fitted effect of over 60% in size
# Procedure, shortened: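 Percent inhibition came from the 15-min rise in Rhodamine110 fluorescence (1.5 microM substrate, ~15% conversion), normalized to no-inhibitor and no-enzyme wells and Hill-fitted. Unlinked protease, 25 nM, pH 8.0 Tris buffer; compounds up to 114 microM, 15-min preincubation.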
smiles,measurement,setting,value
Cc1ccc(C(=O)Nc2ccc(S(=O)(=O)O)c3cc(S(=O)(=O)O)cc(S(=O)(=O)O)c23)cc1NC(=O)c1cccc(NC(=O)Nc2cccc(C(=O)Nc3cc(C(=O)Nc4ccc(S(=O)(=O)O)c5cc(S(=O)(=O)O)cc(S(=O)(=O)O)c45)ccc3C)c2)c1,Potency,[1],16.8 µM (active)
same,Potency,[2],5.01 µM (active)
same,Potency,[3],2.82 µM (active) and 2 µM (active) and 2.24 µM (active)
same,Potency,[4],2.24 µM (active) and 2.51 µM (active)
same,Potency,[5],7.94 µM (active)
Cc1cn([C@H]2C[C@H](N=[N+]=[N-])[C@@H](CO)O2)c(=O)[nH]c1=O,Potency,[2],inactive
Cc1ccccc1N1C(=O)c2cc(S(N)(=O)=O)c(Cl)cc2NC1C (stereo unspecified),Potency,[4],inactive
O=c1c(O)c(-c2ccc(O)c(O)c2)oc2cc(O)cc(O)c12,Potency,[1],2.12 µM (active)
same,Potency,[2],inactive
same,outcome,[6],inactive
same,Potency,[4],50.1 µM (active)
COc1ccc2[nH]cc(CCNC(C)=O)c2c1,Potency,[2],inactive
same,outcome,[7],inactive
Fc1ccc([C@@H]2CCNC[C@H]2COc2ccc3c(c2)OCO3)cc1,Potency,[1],inactive
same,Potency,[2],inactive
C[C@@H]1CC(=O)NN=C1c1ccc(NN=C(C#N)C#N)cc1,Potency,[2],inactive
Nc1nnc(-c2cccc(Cl)c2Cl)c(N)n1,Potency,[1],inactive
same,Potency,[2],inactive
CC1(C)O[C@H]2CC(=O)OC[C@]23[C@H]2CC[C@@]4(C)[C@H](c5ccoc5)OC(=O)[C@H]5O[C@]54[C@]2(C)C(=O)C[C@@H]13,Potency,[2],inactive
same,Potency,[8],inactive
same,outcome,[7],inactive [at 33.1 µM]
